Coupling enz: qHTS Assay for Inhibitors of Fructose-1,6-bisphosphate Aldolase from Giardia Lamblia: Coupling assay counterscreen; actives 0.67% (n = 290,000); activity change, negative = inhibition, % at 58.2 µM, hits read low; coupling enzyme system counterscreen, AmpLite Red fluorescence; in the data active means activity change below about -30%
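Counterscreen lacking aldolase: glyceraldehyde-3-phosphate coupling-enzyme reagent preincubated 10 min at RT with compound (at 57.5 uM final), then substrate/coupling system with AmpLite Red added; fluorescence read at 525/598 nm after 20 min RT.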
RORg inh: qHTS for inhibitors of ROR gamma transcriptional activity; Drosophila S2 Gal4-RORgamma UAS-luciferase reporter, 20 h; Potency, µM (highest dose often 53.6 µM), actives largely listed as inhibitors; actives 5.4% (n = 310,000); AID 2551, 2010; further: nearly all actives have a fitted effect of over 60% in size
Target sequence (P51450 whole entry, looked up, the tested form may be a part): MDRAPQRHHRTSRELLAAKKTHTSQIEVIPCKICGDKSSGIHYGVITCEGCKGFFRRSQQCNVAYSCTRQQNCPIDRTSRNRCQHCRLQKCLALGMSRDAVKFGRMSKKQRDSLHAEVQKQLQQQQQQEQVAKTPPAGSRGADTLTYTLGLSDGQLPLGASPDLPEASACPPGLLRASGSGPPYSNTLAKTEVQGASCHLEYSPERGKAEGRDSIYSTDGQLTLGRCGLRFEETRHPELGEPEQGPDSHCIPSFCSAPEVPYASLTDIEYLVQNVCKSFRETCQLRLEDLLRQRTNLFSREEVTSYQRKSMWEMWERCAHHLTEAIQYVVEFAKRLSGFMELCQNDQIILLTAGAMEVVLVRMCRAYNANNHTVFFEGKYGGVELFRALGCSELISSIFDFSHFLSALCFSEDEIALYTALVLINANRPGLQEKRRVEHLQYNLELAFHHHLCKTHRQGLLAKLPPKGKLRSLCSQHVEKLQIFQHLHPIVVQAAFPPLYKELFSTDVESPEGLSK
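Stably transfected Drosophila Schneider cells are the test system, with ROR gamma fused to Gal4 and luciferase under UAS control; luminescence is read after 20 hr of 700 uM copper sulfate induction at ambient temperature.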
ELG1 repair inh: qHTS screen for small molecules that inhibit ELG1-dependent DNA repair in human embryonic kidney (HEK293T) cells expressing luciferase-tagged ELG1; actives 2.3% (n = 330,000); Potency, µM (top dose mostly 46.1 µM), usual class: inhibitors; AID 504467, 2011; HEK293T ELG1-luciferase reporter, luminescence, 16 h; DNA damage induced by 5-fluorouridine; further: nearly all actives have a fitted effect of over 55% in size
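Quantitative HTS, concentration-response format. 2,000 cells/well co-treated with 5-fluorouridine and compound, 16 hr in 5% CO2 at 37 °C; ONE-Glo luminescence read after 30 min.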
Gal4-VP16 FLuc: VP16 counterscreen qHTS for inhibitors of ROR gamma transcriptional activity. Drosophila S2 Gal4-VP16 UAS-luciferase, luminescence, 20 h. Potency, µM (series often up to 53.6 µM), hits mostly inhibitors. actives 3.5% (n = 310,000). AID 2546, 2010;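 further: Gal4-VP16 expression switched on by copper sulfate through the metallothionein promoter; nearly all actives have a fitted effect of over 50% in size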
TSHR antag: Antagonists of the Thyroid Stimulating Hormone Receptor: HTS campaign; actives 0.2% (n = 330,000); activity change, negative = inhibition, % at 11.5 µM; AID 504810, 2011; TSHR-expressing cells, TSH-stimulated cAMP HTRF, 2 h; hits give low values; Thyrotropin receptor (Homo sapiens), P16473;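 active means activity change below a set negative limit, meaning inhibition stronger than a set level, cut at about -70% in these data; inconclusive means activity change between two set negative limits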
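Inhibition of cAMP made by TSHR-expressing cells under TSH stimulation (4nM final, EC80; 2 h, 37 deg C) is quantified with a one-step lysis HTRF kit, anti-cAMP cryptate versus cAMP-d2.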
Large screens that a line does not name were inactive. Hits are enriched below; roughly 8% of the tested compounds scored in any of these assays. Unless noted, the call rests on the fitted dose curve; in most records, active means well fitted curve in the direction sought with a large enough effect; inconclusive means small, poorly fitted or top-dose-only effect, or another doubt; inactive means no such curve, though single readings can be large; an effect the other way counts as inactive or inconclusive.

COc1cc2c(cc1NC(=O)COC(=O)Cn1cnc3ccccc31)oc1ccccc12	RORg inh 2µM, ELG1 repair inh inconclusive
c1ccc(OCCCCn2cnc3ccccc32)cc1	RORg inh 13µM, Gal4-VP16 FLuc inconclusive
O=C(Nc1ccc(NS(=O)(=O)c2ccc([N+](=O)[O-])cc2)cc1)c1ccco1	none
CC1(C)COC(c2cccn2Cc2ccc(F)cc2Cl)=N1	RORg inh inconclusive, ELG1 repair inh inconclusive
Cc1cc(Nc2ccc(Br)cc2)nc(-c2ccccc2O)n1	RORg inh inconclusive
CCc1ccc(/C=C2/Sc3ccccc3N(CC(=O)NCC3CCCO3)C2=O)cc1 (stereo unspecified)	ELG1 repair inh 13µM
COCCCNC(=S)NNC(=S)Nc1ccccc1	RORg inh inconclusive, ELG1 repair inh inconclusive
COc1cc2c(C#N)c(N3CCCCC3)nc(N)c2c(N)n1	Coupling enz -52, ELG1 repair inh inconclusive
Nc1ncnc(Sc2ncccn2)c1[N+](=O)[O-]	RORg inh 4µM, ELG1 repair inh inconclusive, Gal4-VP16 FLuc 7.1µM
S=C(NCc1cccnc1)Nc1ccc(Cl)cc1	none
CCN(C(=O)COC(=O)c1ccc(F)c(S(=O)(=O)N2CCOCC2)c1)C1CCS(=O)(=O)C1 (stereo unspecified)	none (no result: Coupling enz)
COc1cc(NC(=O)c2sc3ncn(CC(=O)N4CCCC(C)C4)c(=O)c3c2C)cc(OC)c1OC (stereo unspecified)	ELG1 repair inh inconclusive (no result: Coupling enz)
Oc1cccc(C=Nc2cccc3ccccc23)c1O	RORg inh 11.2µM, Gal4-VP16 FLuc 12.6µM
O=C(Nc1ccc2c(c1)CCCN2C(=O)c1ccco1)c1cc([N+](=O)[O-])ccc1Cl	ELG1 repair inh inconclusive (no result: Coupling enz, RORg inh, Gal4-VP16 FLuc)
Fc1ccc(NC(=S)Nc2nccs2)cc1	RORg inh 0.32µM, ELG1 repair inh inconclusive, Gal4-VP16 FLuc 1µM
N#C/C(=C\c1cn(Cc2ccc(F)cc2)c2ccccc12)C(=O)NCc1ccco1	RORg inh inconclusive, ELG1 repair inh inconclusive, Gal4-VP16 FLuc 11.2µM
Cc1c(O)ccc(/C=N/Nc2nc(-c3cccnc3)nc3ccccc23)c1O	RORg inh 4.47µM, ELG1 repair inh 5.17µM, Gal4-VP16 FLuc 17.8µM
O=C(CC1Nc2cccc3cccc(c23)NC1=O)Nc1ccc(F)cc1 (stereo unspecified)	none
CC1(C)CC(=O)C2=C(C1)OC1=C(C(=O)CC(C)(C)C1)C2c1cc([N+](=O)[O-])cc([N+](=O)[O-])c1O	Coupling enz -36, ELG1 repair inh inconclusive
CCN(CCNC(=O)C1CCN(Cc2nc(-c3cccc(Cl)c3)oc2C)CC1)c1ccccc1	ELG1 repair inh 20.6µM
Cc1ccc(C2(C)NC(=O)N(CC(=O)NNC(=O)c3cc(C)oc3C)C2=O)cc1 (stereo unspecified)	none (no result: Coupling enz, RORg inh, Gal4-VP16 FLuc)
NC(=O)C1c2ccccc2CCc2ccccc21	none (no result: Coupling enz, ELG1 repair inh, TSHR antag)
CCOc1cc(S(=O)(=O)NCc2ccccn2)ccc1Cl	none
Cc1cc(N2CCCCC2)n2nc(C)c(-c3ccccc3)c2n1	ELG1 repair inh inconclusive
S=P(N1CC1)(N1CC1)N1CC1	none
Cc1ccc(S(=O)(=O)/N=C2\C(=O)c3ccccc3C([O-])=C2n2cc[n+](CCC(C)C)c2)cc1	Coupling enz -52, RORg inh 8.9µM, Gal4-VP16 FLuc inconclusive
O=C(O)c1cccc(NC(=S)NC(=O)c2ccncc2)c1	none
Oc1c(CN2CCN(c3ccccc3)CC2)cc(Br)c2cccnc12	RORg inh 0.562µM, ELG1 repair inh inconclusive, Gal4-VP16 FLuc 0.891µM
CN(C)c1ccc(C(=O)/C=C/c2ccccc2)cc1	RORg inh 11µM, ELG1 repair inh inconclusive, Gal4-VP16 FLuc inconclusive
CN(Cc1c(C(=O)N/N=C/c2cccc(F)c2)nnn1-c1nonc1N)c1ccccc1	none
CCCn1ccnc1SC(C)C(=O)Nc1c(C)n(C)n(-c2ccccc2)c1=O (stereo unspecified)	none (no result: Coupling enz, RORg inh, Gal4-VP16 FLuc)
Cc1ccc(NC(=O)c2csc(-c3ccccc3)c2C)cc1	RORg inh 2µM, ELG1 repair inh inconclusive, Gal4-VP16 FLuc 2µM
CC(C)c1ccc(-c2cc(C(=O)NN3CCN(C)CC3)c3ccccc3n2)cc1	RORg inh 11µM, ELG1 repair inh inconclusive, Gal4-VP16 FLuc 14µM
COc1cc2c(cc1OC)CN(C(=S)Nc1ccc(C)cc1C)CC2	RORg inh 10µM, Gal4-VP16 FLuc 20µM
COc1ccc(C(C)=O)cc1CSc1nnc(-c2ccccc2O)n1-c1ccccc1	RORg inh 2.8µM, ELG1 repair inh inconclusive
CCCc1cc(C(=O)Cc2ccc(F)cc2)c(O)cc1O	RORg inh 11µM, Gal4-VP16 FLuc inconclusive
CC(=O)N(Cc1cccs1)Cc1cc2ccc(C)c(C)c2nc1Cl	ELG1 repair inh 11.6µM
COC(=O)c1ccc(/C=N/Nc2nc(N3CCCCC3)nc(N3CCCCC3)n2)cc1	none
COc1cccc(CN(C)C(=S)Nc2ccc(C)c(C)c2)c1	RORg inh 11µM
CCN1CCN(c2cc(N3CCN(C(=O)c4ccco4)CC3)c3c4c(onc24)-c2ccccc2C3=O)CC1	Coupling enz -30
Cc1cccc(N2C(S)=C(C#N)C(=O)NC2c2ccco2)c1 (stereo unspecified)	none
COc1cccc(OC)c1-c1cc(C(=O)NC2(C(=O)O)C3CC4CC(C3)CC2C4)nn1-c1ccc(C(=O)N(C)CCCN(C)C)cc1C(C)C (stereo unspecified)	none (no result: ELG1 repair inh, TSHR antag)
CCOC(=O)C1=C(C)Nc2sc(C(=O)c3ccc(F)cc3)c(N)c2C1c1ccc(C(=O)OC)cc1 (stereo unspecified)	ELG1 repair inh 5.17µM
CCOc1ccc(OCCn2c(=S)[nH]c3c(N)ncnc32)cc1	RORg inh 2.51µM
O=C(NCc1ccco1)c1cc2ccc(O)cc2oc1=O	RORg inh 10µM, ELG1 repair inh inconclusive, Gal4-VP16 FLuc 10µM
C=C(C)C1Cc2c(C)nn(-c3nc(C)cc(C)n3)c2C1 (stereo unspecified)	RORg inh 0.35µM, Gal4-VP16 FLuc 2µM
CCOc1cccc(CNn2cnnc2)c1OCc1ccccc1Cl	none
CCOC(=O)C1=C(C)NC(C)=C(C(=O)OCC)C1C(=O)OCC(=O)NCCc1ccccc1	ELG1 repair inh 23µM (no result: Coupling enz, RORg inh, Gal4-VP16 FLuc)
COc1cc2cnc(-c3ccccc3)c(-c3cc(OC)c(OC)c(OC)c3)c2cc1OC	ELG1 repair inh 9.2µM (no result: Coupling enz, RORg inh, Gal4-VP16 FLuc)
COc1cc2c(cc1NC(=O)CCCCCN1C(=O)CCC1=O)oc1ccccc12	ELG1 repair inh 20.6µM
CCc1ccc(-c2nc(CN3CCC(C(=O)NCc4ccc(F)cc4)CC3)c(C)o2)cc1	ELG1 repair inh 14.6µM
CN(CC(=O)Nc1ccc(Cl)c(C(F)(F)F)c1)C(=O)CNC(=O)C1CCCCC1	none (no result: Coupling enz, RORg inh, Gal4-VP16 FLuc)
COc1cc2c(cc1NC(=O)CN(C)Cc1ccc(OC)c(OC)c1)oc1ccccc12	RORg inh inconclusive, ELG1 repair inh 14.6µM
COc1ccc(/C=N/Nc2nc(N3CCCC3)nc(N3CCCC3)n2)cc1O	RORg inh 11µM, ELG1 repair inh inconclusive
O=C(N/N=C/c1ccccc1C(=O)O)c1cccc(S(=O)(=O)N2CCCCC2)c1	none (no result: Coupling enz, RORg inh, Gal4-VP16 FLuc)
COc1c(C)cc(Br)cc1C(=O)NC(=S)NCc1ccco1	RORg inh 11.2µM, Gal4-VP16 FLuc inconclusive (no result: Coupling enz)
